Bioassay records as filed in PubChem.
Compounds with a hit are over-represented: about 3.4% of the library has one in this group of screens.
MEKK3 PB1 HTS – modulators of MEKK3-MEK5 PB1 binding, primary screen, biochemical, wildtype MEKK3, multiplex bead flow cytometry, Alexa488-MEK5. bead-based flow cytometry, Alexa488-MEK5 binding to MEKK3; actives lie on both sides; 0 = blocked by unlabeled MEK5, 100 = vehicle. binding response (% of control), % at 10 µM. 1.4% of 290,000 active;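 active means binding response more than 3 SD above or below the average of its plate-row segment, actives on both sides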;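 further: Alexa488 bead fluorescence after subtracting the streptavidin-only scavenger bead signal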
NTR1 agonist – agonists of human NTR1, primary screen, imaging, U2OS cells, beta-arrestin-GFP, high content. NTR1-U2OS beta-arrestin-GFP spot imaging, agonist mode. 0.17% of 330,000 active. AID 493036, 2011. activation, % at 20 µM. Neurotensin receptor type 1 (Homo sapiens), P30989;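 active means activation at or above 40% of the spot to cytoplasm intensity ratio, with at least 20 cells analyzed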;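 further: 0% = DMSO without peptide and 100% = 100 nM NTR1 peptide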
Target sequence (P30989 whole entry, looked up): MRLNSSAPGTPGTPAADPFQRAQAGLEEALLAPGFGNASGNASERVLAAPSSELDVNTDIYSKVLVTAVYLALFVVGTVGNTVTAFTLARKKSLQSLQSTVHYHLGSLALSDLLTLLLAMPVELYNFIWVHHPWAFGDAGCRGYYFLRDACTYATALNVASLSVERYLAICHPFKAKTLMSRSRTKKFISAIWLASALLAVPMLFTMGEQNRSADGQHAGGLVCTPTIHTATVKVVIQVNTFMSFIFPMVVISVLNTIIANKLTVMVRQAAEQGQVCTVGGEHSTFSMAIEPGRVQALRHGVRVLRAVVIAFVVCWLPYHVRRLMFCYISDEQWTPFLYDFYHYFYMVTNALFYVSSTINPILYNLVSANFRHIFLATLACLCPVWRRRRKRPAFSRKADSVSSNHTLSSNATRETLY
MEKK2 WT-MEK5 – modulators of MEK5 binding to wildtype MEKK2, primary screen, biochemical, multiplex bead flow cytometry, Alexa488-MEK5; Mitogen-activated protein kinase kinase kinase 2 (Homo sapiens), Q9Y2U5; Alexa488-MEK5 binding to MEKK2 WT; actives lie on both sides; binding response (% of control), % at 10 µM; 1.1% of 290,000 active; in the data active means binding response below about 67% or above about 130%
ANO1 activ – TMEM16A chloride channel activators or potentiators, primary screen, cell-based, HTS; HEK293 TMEM16A/YFP-H148Q/I152L, iodide quench fluorescence; hits give low values; 0.3% of 340,000 active; Anoctamin-1 (Mus musculus), Q8BHY3; B-score at 10 µM; AID 623877, 2012;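 active means fluorescence-ratio B-score plate-corrected deviation score at least 3 library SD below zero, with starting fluorescence score within 5 deviations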;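 further: channel opened by trigger with iodide after compound preincubation; score built on the fluorescence ratio of max minus min over baseline; more negative score means more quench and so TMEM16A activation or potentiation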
MEKK2mut PB1 HTS – MEK5 binding signal on mutant MEKK2 PB1, primary screen, biochemical, multiplex bead flow cytometry, Alexa488-MEK5 | Alexa488-MEK5 binding to MEKK2 mutant | percent response, % at 10 µM | 0.35% of 290,000 active; in the data active means percent response above about 24%, passing the limit was not always enough
TMEM16A inh – TMEM16A chloride channel inhibitors, primary screen, cell-based, HTS | Anoctamin-1 (Mus musculus), Q8BHY3 | HEK293 TMEM16A/YFP iodide influx fluorescence, ionomycin | normalized B-score (activity score, 25-100; higher = stronger inhibition) at 10 µM | 1.2% of 310,000 active | AID 588511, 2011;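 active means ratio plate-corrected score three or more library SD toward inhibition, starting fluorescence score within five deviations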;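 further: score derived from kinetic fluorescence span divided by baseline fluorescence per well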
MEKK2wt confirm – modulators of MEK5 binding to wildtype MEKK2, confirmation, biochemical, single concentration, multiplex bead flow cytometry. shares compounds with MEKK3 PB1 HTS. Alexa488-MEK5 binding to MEKK2 WT; actives lie on both sides. binding response (% of control), % at 10 µM. 2.4% of 5,900 active. AID 1892, 2009; in the data active means binding response below about 16% or above about 210%; inactive means in between
MEKK2mut-MEK5 – mutant MEKK2 PB1-MEK5 binding signal retest – biochemical, single concentration, multiplex bead flow cytometry, confirmation | shares compounds with MEKK3 PB1 HTS | Alexa488-MEK5 binding to MEKK2 mutant | percent response, % at 10 µM | 2% of 5,900 active | AID 1893, 2009; in the data active means percent response mostly above about 71%, no sharp cut-off; inactive means mostly below about 38%;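 further: higher means compound restores mutant binding toward wildtype level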
MEKK3 confirm – MEKK3 wild-type PB1 binding to MEK5, inhibitors, confirmation, biochemical, bead multiplex flow cytometry, single concentration, wildtype | 1.8% of 5,900 active | Alexa488-MEK5 binding to MEKK3; hits give low values | binding response (% of control), % at 10 µM | shares compounds with MEKK3 PB1 HTS | AID 1894, 2009;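 active means binding response below 72% of control, or above a set upper limit, though filed actives all read lower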;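 further: 100% = DMSO only wells and 0% = binding blocked by excess unlabeled MEK5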
* hit, by the source's call; i = inactive; / = no result given; [ ] = remark or other dose.

SMILES	MEKK3 PB1 HTS	NTR1 agonist	MEKK2 WT-MEK5	ANO1 activ	MEKK2mut PB1 HTS	TMEM16A inh	MEKK2wt confirm	MEKK2mut-MEK5	MEKK3 confirm
N#Cc1sc2nc(C3CC3)cc(-c3ccccc3)c2c1N	131*	14	100	i	0	i	104	2	103
COCCN(C(=S)Nc1ccc(OC)cc1)C1CCN(C(C)=O)CC1	99	3	102	i	0	i	/	/	/
NC(=O)c1nn(-c2ccccc2)nc1NC(=O)Cn1nnc(-c2ccccc2)n1	132*	1	104	i	-1	i	92	-5	99
Cc1ccc(Sc2cc(NCCCO)c([N+](=O)[O-])c3nonc23)cc1	108	4	112	i	3	i	/	/	/
COc1cc(-c2noc(CCC(=O)NC3CCCCC3)n2)cc(OC)c1OC	104	-1	103	i	1	i	/	/	/
COc1cccc(C(=O)N(C)CC(=O)Nc2cccc3ccccc23)c1	/	-1	/	i	/	/	/	/	/
COc1cc(C2C3=C(COC3=O)Oc3cc4c(cc32)OCO4)cc(OC)c1O (stereo unspecified)	/	/	/	i	/	/	/	/	/
NS(=O)(=O)c1ccc(CCNC(=O)c2ccc(Cl)s2)cc1	106	-1	115	i	10	i	/	/	/
CCN(CC)c1ccc(/C=N/NC(=O)c2nnn(-c3nonc3N)c2C(C)C)c(O)c1	2.0*[inhibitor]	10	1.0*[inhibitor]	i	-20	i	105	-2	102
COc1ccc(-c2cc(C)no2)cc1S(=O)(=O)N1CCN(c2ccc([N+](=O)[O-])cc2)CC1	104	1	106	i	3	i	/	/	/
Oc1ccc(N=Nc2cccc(Cl)c2)cc1C=Nc1ccc(N2CCOCC2)cc1	97	/	100	i	4	/	/	/	/
Cc1nc(CN2CCOCC2)cc(=O)[nH]1	2.0*[inhibitor]	-2	2.0*[inhibitor]	i	-16	i	102	3	101
CCOc1ccc(S(=O)(=O)NCCC(=O)OCC(=O)c2ccc[nH]2)cc1	109	2	97	i	4	i	/	/	/
FC(F)(F)c1cccc(NC(=S)N(CCCN2CCCC2)Cc2cccn2Cc2ccc(Cl)cc2)c1	93	27	243*	i	6	i	259*	64	104
